Experimental data reported in PubChem BioAssay (NCI).
Compounds without any hit were thinned out: in the full panel of roughly 83,000, 20% have a hit.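 Cell lines were cultured in 96-well plates, exposed to a single compound concentration, and assessed for percent growth 48 hours later.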 A number with no mark means an inactive call. Active and inactive are the calls of the source. Rule for the calls: active = growth percent below 10; inactive = the rest.

The molecules below were run on OVCAR-5 ovarian (assay: NCI-60 one-dose screen, 48 h (100 = growth as untreated, 0 = no growth, -100 = all killed)). Details: 10 µM unless noted.

Row | SMILES | growth
1 | Cc1cc(C)n(CC(=O)Nc2ccc(-c3nc4ccccc4s3)cc2)n1 | 105%
2 | CNS(=O)(=O)Nc1nccc(Cc2c(C)c3ccc(Oc4ncccn4)cc3oc2=O)c1F | 20.4%
3 | C[C@@H](Oc1cc(-n2cnc3ccc(CN4CCN(C)CC4)cc32)sc1C(N)=O)c1ccccc1C(F)(F)F | 19.9%
4 | COc1ccc(Cl)c(Nc2nc3ccccc3nc2NS(=O)(=O)c2cccc(NC(=O)C(C)(C)N)c2)c1 | 45.7%
5 | COc1ccc(-c2ccc3c(N4CCOC[C@@H]4C)nc(N4CCOC[C@@H]4C)nc3n2)cc1CO | 7.09% (active)
6 | O=C(Nc1cccc(Cl)c1)Nc1ncc(CCNc2ncnc3ccsc23)s1 | 64.6%
7 | C#Cc1cccc(Nc2ncnc3cc(OCCOC)c(OCCOC)cc23)c1 | 48.4%
8 | O=C(Nc1ccc(Nc2ncnc3sc4c(c23)CCOC4)cc1)Nc1ccc(Cl)c(C(F)(F)F)c1 | 89.2%
9 | CCCCN1C(=O)c2cccc3c(-c4ccc5c(c4)ncn5C4CCCCC4)ccc(c23)C1=O | 98.3%
10 | COc1cc(Nc2c(C#N)cnc3cc(OCCCN4CCN(C)CC4)c(OC)cc23)c(Cl)cc1Cl | 22.8%
11 | COc1ncc(-c2ccc3nccc(-c4ccnnc4)c3c2)cc1NS(=O)(=O)c1ccc(F)cc1F | 7.97% (active)
12 | C/C(=C(/c1ccc(Cl)cc1)c1ccc(OCCN2CCCC2)cc1)c1ccccc1 | 64.7%
13 | COc1cc(OC)c(/C=C/S(=O)(=O)Cc2ccc(OC)c(NCC(=O)O)c2)c(OC)c1 | 49.1%
14 | Nc1ncnc2c1ccn2-c1cccc(NC(=O)c2ccc(N3CCOCC3)c(C(F)(F)F)c2)c1 | 72.9%
15 | C/C=C/C=N/NC(=S)Nc1ccccc1 | 82.2%
16 | C=CC(=O)Nc1cc(Nc2nccc(-c3cn(C)c4ccccc34)n2)c(OC)cc1N(C)CCN(C)C | -56.5% (active)
17 | C[C@@H](NC(=O)c1ncnc(N)c1Cl)c1ncc(C(=O)Nc2cc(C(F)(F)F)c(Cl)cn2)s1 | 31.3%
18 | COc1cc2c(Oc3ccc4[nH]c(C)cc4c3F)ncnc2cc1OCCCN1CCCC1 | 78.4%
19 | NC[C@@](O)(c1ccc(Cl)cc1)c1ccc(-c2cn[nH]c2)cc1 | 18.8%
20 | Cc1cc(O)cc(-c2c(-c3ccnc(-c4cccnc4)c3)cnn2C)c1 | 54.9%

Row | SMILES | growth
21 | CS(=O)(=O)N1CCN(Cc2cc3nc(-c4cccc5[nH]ncc45)nc(N4CCOCC4)c3s2)CC1 | 20.5%
22 | CN[C@@H]1C[C@H]2O[C@@](C)([C@@H]1OC)n1c3ccccc3c3c4c(c5c6ccccc6n2c5c31)C(=O)N[C@H]4O | -2.9% (active)
23 | O=c1[nH]ccc2c(S(=O)(=O)N3CCCNCC3)cccc12 | 62.9%
24 | CCN(CCCOc1ccc2c(Nc3cc(CC(=O)Nc4cccc(F)c4)[nH]n3)ncnc2c1)CCOP(=O)(O)O | 59.3%
25 | Cn1cc(-c2cnn3c(N)c(Br)c([C@@H]4CCCNC4)nc23)cn1 | 56.9%
26 | C[C@@H](Nc1cc(F)cc(F)c1)c1cc(C(=O)N(C)C)cc2c(=O)cc(N3CCOCC3)oc12 | 54.5%
27 | COc1ccc2c(CCCc3ccc(Cl)cc3Cl)c3[n+](cc2c1OC)CCc1cc2c(cc1-3)OCO2 | 28.9%
28 | Cn1c(=O)c(F)c(Nc2ccc(I)cc2F)c2c(=O)n(C[C@@H](O)CO)cnc21 | 6.95% (active)
29 | CC(C)(C)c1cnc(CSc2cnc(NC(=O)C3CCNCC3)s2)o1 | 14.9%
30 | NC1(C(=O)N[C@@H](CCO)c2ccc(Cl)cc2)CCN(c2ncnc3[nH]ccc23)CC1 | 51.6%
31 | COC(=O)c1ccc2c(C(=Nc3ccc(N(C)C(=O)CN4CCN(C)CC4)cc3)c3ccccc3)c(O)[nH]c2c1 | 64.5%
32 | CS(=O)(=O)CCNCc1ccc(-c2ccc3ncnc(Nc4ccc(OCc5cccc(F)c5)c(Cl)c4)c3c2)o1 | 65.2%
33 | C1=C\COCc2cc(ccc2OCCN2CCCC2)Nc2nccc(n2)-c2cccc(c2)COC/1 | -6.58% (active)
34 | O=C(Nc1cn[nH]c1-c1nc2ccc(CN3CCOCC3)cc2[nH]1)NC1CC1 | 22.5%
35 | Cc1cc2c(-c3nc4ccccn4c3N)c(O)c(O)cc2c(O)c1-c1c(C)cc2c(-c3nc4ccccn4c3N)c(O)c(O)cc2c1O | 36.7%
36 | Cc1csc(-c2nnc(Nc3ccc(Oc4ncccc4-c4ccnc(N)n4)cc3)c3ccccc23)c1 | 51.5%
37 | CC(C)CC(=O)Nc1n[nH]c2c1CN(C(=O)C1CCN(C)CC1)C2(C)C | 8.63% (active)
38 | Cc1ccccc1N1C(c2ccccc2)=NNC12C=CC(=O)C=C2Cl (centres undefined) | 87.8%
39 | C=CCn1c(=O)c2cnc(Nc3ccc(N4CCN(C)CC4)cc3)nc2n1-c1cccc(C(C)(C)O)n1 | 25.1%
